“And” between values parts separate entries of the source, which are not always exact repeats. Equal values may be shown once. Results filed as inconclusive are left out. The source made the active and inactive calls. Unless noted, calls come from the whole dose curve; as a rule, active = well fitted curve in the direction sought with a large enough effect; inconclusive = small, poorly fitted or top-dose-only effect, or another doubt; inactive = no such curve, though single readings can be large; an effect the other way counts as inactive or inconclusive.
Experiments:
C33A = test: Primary qHTS to identify gynecologic anti-cancer compounds using libraries of approved drugs and bioactive compounds (AID 1345084); conditions: Gynecologic cancer cell panel viability, ATPlite luminescence, 48 h; series mostly up to 57.5 µM; note: % is set by controls: 0 for no effect and ±100 for the full control effect; nearly all actives have a fitted effect of over 55% in size
Outline: (§1)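 Five-point cytotoxicity, 48 h drug exposure at 37 C, 5% CO2, on cells seeded 16 h beforehand. ATP content read by ATPlite luminescence.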

CASKI = test: as above; conditions: Gynecologic cancer cell panel viability, ATPlite luminescence, 48 h; series mostly up to 57.5 µM
Outline: as §1

Es-2 = test: as above; conditions: Gynecologic cancer cell panel viability, ATPlite luminescence, 48 h; series mostly up to 57.5 µM
Outline: as §1

HeLa = test: as above; conditions: Gynecologic cancer cell panel viability, ATPlite luminescence, 48 h; series mostly up to 57.5 µM
Outline: as §1

Hek293T = test: as above; conditions: Gynecologic cancer cell panel viability, ATPlite luminescence, 48 h, control line for the selectivity index; series mostly up to 57.5 µM
Outline: as §1

JEG-3 = test: as above; conditions: Gynecologic cancer cell panel viability, ATPlite luminescence, 48 h; series mostly up to 57.5 µM
Outline: as §1

OV90 = test: as above; conditions: Gynecologic cancer cell panel viability, ATPlite luminescence, 48 h; series mostly up to 57.5 µM
Outline: as §1

PA-1 = test: as above; conditions: Gynecologic cancer cell panel viability, ATPlite luminescence, 48 h; series mostly up to 57.5 µM
Outline: as §1

SKOV3 = test: as above; conditions: Gynecologic cancer cell panel viability, ATPlite luminescence, 48 h; series mostly up to 57.5 µM
Outline: as §1

Tov-21-G = test: as above; conditions: Gynecologic cancer cell panel viability, ATPlite luminescence, 48 h; series mostly up to 57.5 µM
Outline: as §1

Tov112D = test: as above; conditions: Gynecologic cancer cell panel viability, ATPlite luminescence, 48 h; series mostly up to 57.5 µM
Outline: as §1

[1] = Drug repurposing screens with cells derived from glioblastoma tumor samples (AID 1345199); conditions: GBM patient neurospheres viability, ATP luminescence, 48 h; note: nearly all actives have a fitted effect of over 40% in size; note: potency is the fitted concentration of half-maximal effect; for activity, negative = cell killing: % is set by controls: 0 for no effect and ±100 for the full control effect
Outline: (§2)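 Four patient lines of CD133+ GBM neurospheres were screened at several concentrations; hits were retested in those lines plus three slower-growing GBM lines, using 48-hour treatment and ATP-based viability.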

astro = test: as above; conditions: viability, ATP luminescence, 48 h; series mostly up to 45.9 µM
Outline: as §2

[2] = qHTS assay to identify inhibitors of the type 1 interferon - major histocompatibility complex class I in skeletal muscle: Counter screen cell viability and HiBit confirmation (AID 1347412); conditions: iHSKM muscle cells + IFN-b, HiBiT or CellTiter-Glo, 24 h; note: potency is the fitted concentration of half-maximal effect; nearly all actives have a fitted effect of over 60% in size
Outline: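 HLA-B*08:01–HiBiT knock-in immortalized human myoblasts (C25cl48) stimulated with 4.0 ng/ml human IFN-beta and dosed with compound in a 12-point 1:3 titration (top final 46 uM). After 24 hrs at 37 C, HiBiT lytic luminescence or CellTiter Glo ATP read out.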

[3] = target: Nuclear receptor subfamily 1 group I member 2 (Rattus norvegicus) (UniProt Q9R1A7); test: qHTS assay for small molecule activators of the rat pregnane X receptor (rPXR) signaling pathway (AID 651751; call rule not given here; note: 0% is about no effect); conditions: rPXR reporter cells, luciferase (One-Glo), 24 h
[4] = qHTS assay for small molecule activators of the human pregnane X receptor (PXR) signaling pathway (AID 720659; call rule not given here; note: 0% is about no effect)
[5] = at 45.9 µM (top of the series), tumour line B
[6] = at 45.9 µM (top of the series), tumour line D
[7] = at 46 µM (top of the series), tumour line A
[8] = at 46.1 µM (top of the series), tumour line C

Nuclear receptor subfamily 1 group I member 2 (Rattus norvegicus), sequence (Q9R1A7 whole entry, looked up): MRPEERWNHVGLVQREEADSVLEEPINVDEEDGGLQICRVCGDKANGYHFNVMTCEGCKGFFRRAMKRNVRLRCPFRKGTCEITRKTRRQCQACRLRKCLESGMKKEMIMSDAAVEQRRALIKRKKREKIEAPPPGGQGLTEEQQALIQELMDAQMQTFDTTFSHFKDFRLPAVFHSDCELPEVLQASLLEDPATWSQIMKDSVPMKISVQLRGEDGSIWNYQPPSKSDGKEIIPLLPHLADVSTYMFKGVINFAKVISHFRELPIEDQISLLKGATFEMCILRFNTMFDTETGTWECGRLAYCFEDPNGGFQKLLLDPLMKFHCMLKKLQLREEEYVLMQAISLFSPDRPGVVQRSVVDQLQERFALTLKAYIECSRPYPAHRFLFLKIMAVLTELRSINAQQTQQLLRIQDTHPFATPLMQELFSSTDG

OC[C@@H](O)[C@H](O)[C@H](O)[C@@H](O)CO
inactive: Potency (C33A) | Potency (CASKI) | Potency (Es-2) | Potency (HeLa) | Potency (Hek293T) | Potency (JEG-3) | Potency (OV90) | Potency (PA-1) | Potency (SKOV3) | Potency (Tov-21-G) | Potency (Tov112D) | activity, negative = cell killing [1, 5] 0.357% and -12% | activity, negative = cell killing [1, 6] -2.85% and -9.13% | activity, negative = cell killing [1, 7] -13.7% and -24.1% | activity, negative = cell killing [1, 8] -4.39% and -14.9% | Potency (astro)

NCCS
inactive: Potency (C33A) | Potency (CASKI) | Potency (Es-2) | Potency (HeLa) | Potency (Hek293T) | Potency (JEG-3) | Potency (OV90) | Potency (PA-1) | Potency (SKOV3) | Potency (Tov-21-G) | Potency (Tov112D) | activity, negative = cell killing [1, 5] -3.94% and -12.1% | activity, negative = cell killing [1, 6] -6.82% and -13.2% | activity, negative = cell killing [1, 7] -8.15% and -11.3% | activity, negative = cell killing [1, 8] -12.7% and -9.68% | Potency (astro)

CO[C@H]1C=CO[C@@]2(C)Oc3c(C)c(O)c4c(O)c(c5c(c4c3C2=O)NC2(CCN(CC(C)C)CC2)N=5)=NC(=O)C(C)=CC=C[C@H](C)[C@H](O)[C@@H](C)[C@@H](O)[C@@H](C)[C@H](OC(C)=O)[C@H]1C
inactive: Potency (C33A) | Potency (CASKI) | Potency (Es-2) | Potency (HeLa) | Potency (Hek293T) | Potency (JEG-3) | Potency (OV90) | Potency (PA-1) | Potency (SKOV3) | Potency (Tov-21-G) | Potency (Tov112D)

COc1cc2ncnc(-n3nc(-c4ccccn4)nc3N)c2cc1OC
inactive: Potency (C33A) | Potency (CASKI) | Potency (Es-2) | Potency (HeLa) | Potency (Hek293T) | Potency (JEG-3) | Potency (OV90) | Potency (PA-1) | Potency (Tov-21-G) | Potency (Tov112D)

O=C(Nc1ccccc1-c1cn2c(CN3CCNCC3)csc2n1)c1cnc2ccccc2n1
inactive: Potency (C33A) | Potency (CASKI) | Potency (Es-2) | Potency (HeLa) | Potency (Hek293T) | Potency (JEG-3) | Potency (OV90) | Potency (PA-1) | Potency (SKOV3) | Potency (Tov-21-G) | Potency (Tov112D)
active: Potency ([2]; HiBiT) 11.1 µM | Potency ([2]; Viability) 15.7 µM

CCCNC(=O)NS(=O)(=O)c1ccc(Cl)cc1
inactive: Potency (C33A) | Potency (CASKI) | Potency (Es-2) | Potency (HeLa) | Potency (Hek293T) | Potency (JEG-3) | Potency (OV90) | Potency (PA-1) | Potency (SKOV3) | Potency (Tov-21-G) | Potency (Tov112D) | activity, negative = cell killing [1, 5] -7.96% | activity, negative = cell killing [1, 6] 5.01% | activity, negative = cell killing [1, 7] -11.4% | activity, negative = cell killing [1, 8] -13.2% | Potency (astro) | max response [3] -5.97% and -1.04% | outcome [4]

COc1ccc2c(Oc3ccc(NC(=O)c4c(C)n(CC(C)(C)O)n(-c5ccccc5)c4=O)cc3F)ccnc2c1
inactive: Potency (C33A) | Potency (CASKI) | Potency (Es-2) | Potency (HeLa) | Potency (Hek293T) | Potency (JEG-3) | Potency (OV90) | Potency (PA-1) | Potency (Tov-21-G) | Potency (Tov112D)

CCN(CC)CCNC(=O)c1ccc(N)cc1
inactive: Potency (C33A) | Potency (CASKI) | Potency (Es-2) | Potency (HeLa) | Potency (Hek293T) | Potency (JEG-3) | Potency (OV90) | Potency (PA-1) | Potency (SKOV3) | Potency (Tov-21-G) | Potency (Tov112D) | activity, negative = cell killing [1, 5] -3.23% | activity, negative = cell killing [1, 8] 15.6% | Potency (astro)

CCN1CCC[C@H]1CNC(=O)c1cc(S(N)(=O)=O)ccc1OC
inactive: Potency (C33A) | Potency (CASKI) | Potency (Es-2) | Potency (HeLa) | Potency (Hek293T) | Potency (JEG-3) | Potency (OV90) | Potency (PA-1) | Potency (SKOV3) | Potency (Tov-21-G) | Potency (Tov112D) | activity, negative = cell killing [1, 5] 0.712% | activity, negative = cell killing [1, 6] -10.3% | activity, negative = cell killing [1, 7] -29.7% | activity, negative = cell killing [1, 8] 1.29% | Potency (astro)

COc1ccc(C2Sc3ccccc3N(CCN(C)C)C(=O)C2OC(C)=O)cc1 (configuration not stated)
inactive: Potency (C33A) | Potency (CASKI) | Potency (Es-2) | Potency (HeLa) | Potency (Hek293T) | Potency (JEG-3) | Potency (OV90) | Potency (PA-1) | Potency (Tov-21-G) | Potency (Tov112D)

CNC(=O)c1ccc2cc(C3(O)CCn4cncc43)ccc2c1 (configuration not stated)
inactive: Potency (C33A) | Potency (CASKI) | Potency (Es-2) | Potency (HeLa) | Potency (Hek293T) | Potency (JEG-3) | Potency (OV90) | Potency (PA-1) | Potency (SKOV3) | Potency (Tov-21-G) | Potency (Tov112D)

CC(C)(C)c1ccc(C(O)CCCN2CCC(C(O)(c3ccccc3)c3ccccc3)CC2)cc1 (configuration not stated)
inactive: Potency (C33A) | Potency (CASKI) | Potency (Es-2) | Potency (HeLa) | Potency (Hek293T) | Potency (JEG-3) | Potency (OV90) | Potency (PA-1) | Potency (SKOV3) | Potency (Tov-21-G) | Potency (Tov112D) | activity, negative = cell killing [1, 8] -2.38%
active: Potency ([1]; tumour line A) 5.01 µM | Potency ([1]; tumour line B) 11.2 µM | Potency ([1]; tumour line D) 10 µM | Potency (astro) 35.5 µM and 20 µM | Potency ([2]; Viability) 22.2 µM

CCN(CC)C(=O)c1ccc(O)c(OC)c1
inactive: Potency (C33A) | Potency (CASKI) | Potency (Es-2) | Potency (HeLa) | Potency (Hek293T) | Potency (JEG-3) | Potency (OV90) | Potency (PA-1) | Potency (SKOV3) | Potency (Tov-21-G) | Potency (Tov112D) | activity, negative = cell killing ([1]; at 20 µM (top of the series), tumour line C) -17.1% | activity, negative = cell killing ([1]; at 21.2 µM (top of the series), tumour line B) -3.79% | activity, negative = cell killing ([1]; at 21.2 µM (top of the series), tumour line D) 8.85% | activity, negative = cell killing ([1]; at 21.3 µM (top of the series), tumour line A) -7.96% | activity, negative = cell killing [1, 5] -9.11% | activity, negative = cell killing [1, 6] 5.23% | activity, negative = cell killing [1, 7] -18.7% | activity, negative = cell killing [1, 8] -18.9% | Potency (astro)

CCCCC1C(=O)N(c2ccccc2)N(c2ccccc2)C1=O
inactive: Potency (C33A) | Potency (CASKI) | Potency (Es-2) | Potency (HeLa) | Potency (Hek293T) | Potency (JEG-3) | Potency (OV90) | Potency (PA-1) | Potency (SKOV3) | Potency (Tov-21-G) | Potency (Tov112D) | activity, negative = cell killing [1, 5] -14.3% and -18.7% | activity, negative = cell killing [1, 6] -13.1% and -6.92% | activity, negative = cell killing [1, 8] 4.16% and -25.1% | Potency (astro)

Source: PubChem BioAssay (NCATS)
